Results from PubChem BioAssay AID862 (The Scripps Research Institute Molecular Screening Center, 2007).
The campaign covered roughly 190,000 compounds. About 1,700 (0.89%) were called active. For the sample, actives were picked, then their nearest neighbours and some compounds at random. Values without a mark were called inactive.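 Rule for the calls: active = inhibition above the mean inhibition across all screened compounds plus 3 SD (cut at about 44% in these data); inactive = the rest.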

assay: IL-6 driven STAT3 reporter inhibitors, primary screen, U3A cells, luciferase, luminescence, MLSCN library (AID 862); conditions: IL-6 STAT3-luciferase reporter, at 5.5 µM, active compounds read high, host cell line lacks STAT1;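 note: 0% = DMSO only wells and 100% = 100 µM nifuroxazide control wells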

In order of falling inhibition:
1. COc1cc(NS(=O)(=O)c2ccc(NC(C)=O)cc2)cc(OC)c1  38%
2. COc1cccc(/C=C/C(=O)Nc2ccc3c(c2)OCCO3)c1  30.9%
3. Brc1ccc2nc(N3CCCC3)sc2c1  30.3%
4. O=C(Nc1ccc2c(c1)OCCO2)c1ccc(Cl)c(S(=O)(=O)N2CCCCC2)c1  25.5%
5. O=C(c1cc(-c2cccs2)on1)N1CCCCC1  24.7%
6. O=C(Nc1ccccc1C(=O)N1CCOCC1)c1ccc(CSc2ccccc2)cc1  24%
7. O=C(Nc1ccn(Cc2ccc(F)cc2)n1)c1ccncc1  22.9%
8. O=C(Nc1nc(-c2ccncc2)cs1)C1COc2ccccc2O1 (stereo not drawn)  22.6%
9. COc1ccc(C(=O)NC(=S)Nc2ccc(Cl)cn2)cc1OC  20.4%
10. CCOc1ccc(NS(=O)(=O)c2ccc(C)c(C(N)=O)c2)cc1  20.3%
11. COc1cc(OC)cc(C(=O)Nc2ccc(S(=O)(=O)Nc3cc(C)on3)cc2)c1  20.2%
12. COCCCNC(=O)/C=C/c1ccc(OCc2c(F)cccc2Cl)cc1  20%
13. Fc1ccc(CNCc2ccc(Br)cc2)cc1  19.2%
14. O=C(Nc1ccccc1)c1ccc2c(c1)OCO2  18.6%
15. Nc1ccc(Nc2ccccc2)cc1  18.1%
16. CCOc1ccc(C(CC(=O)O)n2cnnn2)cc1OC (stereo not drawn)  17.4%
17. NC(=O)Cc1nc2scc(-c3ccc(Cl)cc3)c2c(=O)[nH]1  16%
18. Cc1ccc(-c2csc(NC(=O)c3cnccn3)n2)cc1C  15.5%
19. Cc1ccc(Cn2ccc(NC(=O)c3cc(C(C)C)on3)n2)cc1  15.3%
20. O=C(Nc1ccn(Cc2ccccc2)n1)c1cccc(F)c1  12.5%
21. O=C(Nc1cccc(S(=O)(=O)N2CCCCC2)c1)c1ccc2c(c1)OCO2  11.4%
22. COc1ccccc1CNC(=O)c1ccc(SC)cc1OC  11.4%
23. COc1ccc(-c2noc(-c3ccc(C)cc3)n2)cc1  11.2%
24. COc1ccc(NC(=O)CSc2nc(C)cs2)cc1  10.5%
25. Cc1ccnc(NC(=O)c2ccoc2C)c1  10.5%
26. Cc1cccc(C(=O)Nc2ccccc2C(=O)NCc2cccnc2)c1  10.3%
27. COc1ccc2nc(Nc3nc4cc5c(cc4s3)OCCO5)sc2c1  10.2%
28. CC(=O)Nc1cccc(C(=O)Nc2nc(C)cs2)c1  10.2%
29. Cc1cc(-c2nnc(CCC(=O)NC(c3ccccc3)c3ccccc3)o2)no1  9.8%
30. Cc1ccc(NC(=O)Nc2nnc(-c3ccncc3)s2)cc1  9.8%
31. COc1ccc(/C=C/C2=CC(C)(C)NC(=S)N2)c(OC)c1  9.7%
32. COc1ccc(-c2noc(-c3cccc(OC)c3OC)n2)cc1OC  9.5%
33. CCOC(=O)N1CCC(NC(=O)C(NS(=O)(=O)c2ccc3c(c2)CCN3C(=O)CC)C(C)C)CC1 (stereo not drawn)  8.6%
34. COc1ccc(C(=O)Nc2nncs2)c(OC)c1  8.6%
35. Cc1ccc2[nH]c(=O)c(CN3CCCCC3)c(-c3ccccc3)c2c1  8.1%
36. Cn1c(SCC(=O)Nc2ccc(Br)cc2F)nnc1-c1ccco1  7.9%
37. CCN(CCn1cccn1)Cc1nc(-c2ccc(C(=O)OC)cc2)no1  7.7%
38. Cc1cc(C)c2nc(NC(=O)c3ccc4c(c3)OCO4)sc2c1  6.8%
39. Cc1nn(CC#N)c(=O)n1N(C)c1ncc(C(F)(F)F)cc1Cl  6.6%
40. Cc1cccc(C)c1Nc1nnc(SCC(=O)Nc2sccc2C#N)s1  6.5%
41. Cc1ccc(NC(=O)C(=O)NCC2CCN(C(=O)c3cccc([N+](=O)[O-])c3)CC2)cc1  6.1%
42. CCOc1ccccc1NC(=O)c1cccnc1  6%
43. Cc1csc(=Nc2ccccc2)n1CCO  5.8%
44. CCOC(=O)/C(=N\Nc1ccccc1Cl)N(C)C1CCS(=O)(=O)C1 (stereo not drawn)  5.4%
45. COC(=O)c1c(C)oc2ccc(N(C(=O)Oc3ccccc3)S(=O)(=O)c3ccccc3)cc12  5.2%
46. O=c1[nH]c(CN2CCOCC2)nc2cc(Cl)ccc12  4.9%
47. O=C(/C=C/c1ccccc1[N+](=O)[O-])OC1CCCCC1=O (stereo not drawn)  4.5%
48. OC(COc1ccc(CN2CCSCC2)cc1)CN1CCCCC1 (stereo not drawn)  4.3%
49. COc1ccc2oc(C)c(NC(C)=O)c2c1  4.1%
50. CCn1c2ccccc2c2cc(NC(=O)COC(=O)c3cc(S(=O)(=O)N4CCCCC4)ccc3Cl)ccc21  4%
51. CC1CC(C)CN(CCC(=O)Nc2ccc3c(c2)CCC3)C1 (stereo not drawn)  3.9%
52. CN1C(=O)/C(=C/c2ccco2)SC1=Nc1cccc(C(=O)O)c1  3.5%
53. CCc1c(C)nc2c(OC)cccc2c1Cl  3.4%
54. NC1=NC(=O)S/C1=C\c1ccc(O)cc1  3.3%
55. COC(=O)Cc1ccc(NC(=S)NCc2ccco2)cc1  2.5%
56. CCOc1cccc(/C=N/N2C(=O)CSC2=S)c1O  2.5%
57. CC(C)c1csc(CN2CCC(CO)(Cc3ccccc3)CC2)n1  2.1%
58. O=C(Cn1cnc2ccccc21)N/N=C/c1ccco1  1.9%
59. CC(C)C(=O)Nc1ccc2c3c(cccc13)CC2  1.8%
60. C=CCn1nc(-c2ccccc2)c2c(C)onc2c1=O  1.6%
61. Cc1ccnc(NC(=O)C(C)N2C(=O)c3ccccc3C2=O)c1 (stereo not drawn)  1.4%
62. Cc1csc(=NC(=O)c2ccccc2)n1CCO  0.5%
63. C/C(CC(=O)Nc1cccc(C(F)(F)F)c1)=N\NC(=O)C(=O)NCC(C)C  0.3%
64. O=C1NC(=Nc2ccc(Cl)cc2)SC1Cc1cccc(Cl)c1Cl (stereo not drawn)  0.2%
65. COc1ccc(C2=NOC3(CC(=O)N(c4ccc(C)cc4)C3=O)C2)cc1 (stereo not drawn)  0%
66. NC(=O)COC(=O)/C=C/c1ccc2ccccc2n1  -0.2%
67. CS(=O)(=O)N(Cc1ccccc1Cl)c1ccc(C(=O)NCc2cccnc2)cc1  -0.3%
68. COc1ccc(C(=O)Nc2ccc(-n3nncc3C(C)(C)C)cc2)cc1  -0.3%
69. COc1cc2c(cc1O)[C@H](Cc1ccc(Oc3cc(C[C@@H]4NCCc5cc(OC)c(O)cc54)ccc3O)cc1)NCC2  -0.3%
70. COc1ccc(C(=O)Nc2ccc(S(=O)(=O)NC(C)C)cc2)cc1  -0.4%
71. CC(=O)NC(=S)NNC(=O)c1ccc(Br)cc1  -0.5%
72. O=C1N/C(=C/c2cccs2)C(=O)N1Cc1ccc(F)cc1  -0.7%
73. COC(=O)Cn1cc(/C=C/[N+](=O)[O-])c2ccccc21  -0.7%
74. COc1ccccc1C1SCCN1C(=O)c1ccc([N+](=O)[O-])cc1 (stereo not drawn)  -1.1%
75. COC(=O)COc1ccc(S(=O)(=O)Nc2ccc(NC(C)=O)cc2)cc1  -2%
76. COc1ccc(C(=O)Nc2ccc(CN3CCOCC3)cc2)cc1  -2.1%
77. Cc1ccc(NC(=O)NNC(=O)c2sccc2-n2cccc2)cc1  -2.5%
78. COc1ccc(C2=NOC(COC(=O)c3ccc4ccccc4n3)C2)cc1 (stereo not drawn)  -2.7%
79. Cc1ccc2c(=O)oc(N(C)C)nc2c1  -6.4%
80. CC(OC(=O)c1ccc2ccccc2n1)C(=O)c1ccccc1 (stereo not drawn)  -6.4%
81. COc1cc(SC)ccc1C(=O)NCCOc1ccccc1Cl  -8.5%
82. COC(=O)c1sc(NC(=O)c2csc3c2CCCC3)nc1C  -15.5%
83. Cc1ccc(Nc2nnc(SCc3ccccc3)s2)cc1  -15.7%
84. COc1cccc2sc(NNC(=O)c3nc4ccccc4s3)nc12  -23.2%
85. COc1c(Cl)cc(C(=O)Nc2ccc(Cl)cn2)cc1Cl  -37.3%

With `O=C(Nc1ccc(Cl)cn1)c1ccc2c(c1)OCCO2` the inhibition was 70.2% (active).
For `O=C(Nc1cccc(S(=O)(=O)Nc2ccc(Cl)cc2)c1)c1ccc2c(c1)OCCO2`, the inhibition was 44.7% (active).
In the case of `c1c2c(cc3sc(N4CCCCC4)nc13)OCCO2`, the inhibition is reported as 89.7% (active).
With `O=C(Nc1nc(-c2ccc3c(c2)OCO3)cs1)c1ccncc1` the inhibition was 64.6% (active).
With `O=C(Nc1nc2ccccc2s1)c1ccc2c(c1)OCO2` the inhibition was 61.3% (active).
In the case of `COc1ccc(S(=O)(=O)Nc2ccc3oc(C)c(C(C)=O)c3c2)cc1`, the inhibition is reported as 46% (active).
For `COc1ccc(NS(=O)(=O)c2ccc(NC(C)=O)cc2)cc1OC`, the inhibition was 47.9% (active).
For `O=C(Nc1ccc(CSc2ccccc2)cc1)c1ccc(CN2CCOCC2)cc1`, the inhibition was 72.7% (active).
In the case of `Cc1csc(SCC(=O)Nc2sccc2C#N)n1`, the inhibition is reported as 44.3% (active).
With `COc1ccc(NS(=O)(=O)c2ccc(NC(=O)c3ccc(N(C)S(C)(=O)=O)cc3)cc2)cc1` the inhibition was 60.1% (active).
For `O=C(Nc1ccn(Cc2ccccc2)n1)c1n[nH]c([N+](=O)[O-])c1Cl`, the inhibition was 53.5% (active).
For `Cc1ccc(Nc2ccccc2N)cc1`, the inhibition was 69.5% (active).
With `COc1ccc(C2=Nc3cc(C)ccc3OC2)cc1` the inhibition was 66.7% (active).
With `CC[C@H]1CN2CCc3cc(OC)c(OC)cc3[C@@H]2C[C@@H]1C[C@H]1NCCc2cc(OC)c(OC)cc21` the inhibition was 101% (active).
In the case of `Cc1cc(NC(=O)c2cc(-c3cccs3)on2)nn1Cc1ccc(Cl)cc1`, the inhibition is reported as 47.2% (active).
With `OCCn1c(-c2ccccc2)csc1=Nc1ccccc1` the inhibition was 46.5% (active).
In the case of `COc1ccc(-c2nc(-c3ccccc3)no2)c(OC)c1`, the inhibition is reported as 102% (active).
For `O=c1[nH]c(CCl)nc2cc(-c3ccc(Cl)cc3)sc12`, the inhibition was 51.2% (active).
In the case of `CCOc1cccc(/C=C/c2ccc3ccccc3n2)c1OC(C)=O`, the inhibition is reported as 58.6% (active).
For `COc1cccc(/C=C/c2ccc3ccccc3n2)c1OC(C)=O`, the inhibition was 89.8% (active).
For `COc1cc(SC)ccc1C(=O)Nc1nc(C)cs1`, the inhibition was 111% (active).
With `COc1cc(SC)ccc1C(=O)Nc1cc(C)ccn1` the inhibition was 55.6% (active).
For `COC(=O)c1sc(NC(=O)c2ccc(OC)cc2OC)nc1C`, the inhibition was 86% (active).
